Experimental findings from PubChem BioAssay (NCATS) are described below.

Each structure is given as a SMILES string. Values joined by “and” are separate entries in the source; they are usually repeats but may differ in a detail not shown here. Equal entries are not always repeated. Results filed as inconclusive are left out. Active and inactive are the calls of the source. Unless noted, how the calls were made is not given here.

Test [1] can be described thus: qHTS Assay for Identifying Gametocytocidal Compounds (AID 743244; active means well fitted curve in the direction sought with a large enough effect;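 further: on the % scale 0 is the no-effect control and ±100 the full control effect; actives lower the fluorescent signal which means gametocytes are killed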). The note with it: P. falciparum 3D7 stage III-V gametocytes, alamarBlue, 72 h; max response: stronger effect = lower value. The essentials: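 In this qHTS viability screen, late-stage 3D7 gametocytes are incubated with compound for 72 h, then with alamarBlue for 24 h; reduced resorufin fluorescence marks killing.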

Test [2] is described as follows: qHTS profiling of the MIPE4 collection as inhibitors of Plasmodium falciparum (DD2) proliferation (AID 743345). Particulars: P. falciparum Dd2 in erythrocytes, SYBR Green DNA, 72 h; at 28.5 µM (top of the series) unless noted. In outline: (§1)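 Erythrocytes infected with P. falciparum (0.3% parasitemia, 2.5% hematocrit) incubated with compounds 72 h at 37 C, 5% CO2. Lysis with saponin/Triton buffer containing SYBR Green I, overnight at room temperature in the dark; DNA fluorescence (485/535 nm) normalised to 0.29 uM artemisinin and DMSO.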

Test [3] in a line: qHTS profiling of the MIPE4 collection as inhibitors of Plasmodium falciparum (3D7) proliferation (AID 743344).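 Further: scaled between DMSO vehicle wells and 0.29 µM artemisinin as full inhibition.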 The note with it: P. falciparum 3D7 in erythrocytes, SYBR Green DNA fluorescence, 72 h; at 28.5 µM (top of the series) unless noted. In outline: as §1
Background: In qHTS, concentration-response curves come from the screen itself.

As for `CCn1cc(C(=O)O)c(=O)c2cc(F)c(N3CCN(C)CC3)cc21`, the max response in test [1] was 4.94% (inactive). For the same compound, in test [2], the parasite growth remaining, % of DMSO control (lower = more inhibition) came to 70.5%.
Turning to `Nc1nc(=S)c2[nH]cnc2[nH]1`, in test [1], the max response is 3.77% (inactive) and 7.36% (inactive). For the same compound, the parasite growth remaining, % of DMSO control (lower = more inhibition) in test [2] was 101%.
In test [3], `CNCC[C@H](Oc1cccc2ccccc12)c1cccs1` came in with a parasite growth, % of DMSO control of 6.18%. Moreover, the parasite growth remaining, % of DMSO control (lower = more inhibition) in test [2] amounted to 7.89%.
On to `NC(=O)c1cccnc1`, for which the max response in test [1] was 0.464% (inactive). Moreover, the parasite growth remaining, % of DMSO control (lower = more inhibition) in test [2] turned out to be 97.3%.
For `CNNCc1ccc(C(=O)NC(C)C)cc1`, in test [1], the max response is -5.75% (inactive). Also, the parasite growth remaining, % of DMSO control (lower = more inhibition) in test [2] amounted to 93.3%.
For `CN(C)CCc1c[nH]c2ccc(CS(=O)(=O)N3CCCC3)cc12` the same measures were 1.18% (inactive) and 92.8%.
The compound `CCCCc1oc2ccc(NS(C)(=O)=O)cc2c1C(=O)c1ccc(OCCCN(CCCC)CCCC)cc1` registered a parasite growth, % of DMSO control in test [3] of 7.48%. Moreover, the parasite growth remaining, % of DMSO control (lower = more inhibition) in test [2] was 6.73%.
In the case of `CC(C)(Sc1cc(C(C)(C)C)c(O)c(C(C)(C)C)c1)Sc1cc(C(C)(C)C)c(O)c(C(C)(C)C)c1`, in test [1], the max response was -1.03% (inactive). In addition, the parasite growth remaining, % of DMSO control (lower = more inhibition) in test [2] was 26.6%.
The matching figures for `CCC(C)(C)c1ccc(CC(C)CN2C[C@@H](C)O[C@@H](C)C2)cc1` (some centres not stated): 21.2% (inactive) and 82.2%.
As for `C[C@@H](NCCCc1cccc(C(F)(F)F)c1)c1cccc2ccccc12`, the parasite growth, % of DMSO control in test [3] amounted to 16.2%. For the same compound, the parasite growth remaining, % of DMSO control (lower = more inhibition) in test [2] was found to be 18.5%.
Take `Nc1nc(F)nc2c1ncn2[C@@H]1O[C@H](CO)[C@@H](O)[C@@H]1O`: the max response in test [1] was 0.368% (inactive) and 0.376% (inactive). Further, in test [2], the parasite growth remaining, % of DMSO control (lower = more inhibition) stood at 19.5%.
